Consider seven compounds from PubChem BioAssay (NCI).

Compounds without any hit were thinned out: in the full panel of roughly 83,000, 20% have a hit.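 Growth was measured after 48 h exposure to one concentration of compound in 96-well plates. Values under 10 count as active.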 Unmarked numbers belong to inactive results. Calls of active or inactive are those of the source.

Test systems include NCI-H23 lung; NCI-H226 lung; NCI-H322M lung; HOP-62 NSCLC; NCI-H460 lung; HOP-92 NSCLC; NCI-H522 lung; A549/ATCC NSCLC; 786-0 renal; COLO 205 colon; DU-145 prostate; K-562 leukemia; MALME-3M melanoma; MDA-MB-231 breast; RXF 393 renal; SF-268 CNS; SF-295 CNS; SF-539 CNS; UACC-257 melanoma; M14 melanoma.
Experiment in all cases: NCI-60 one-dose screen, 48 h (100 = growth as untreated, 0 = no growth, -100 = all killed)
Holding throughout (conditions): 10 µM

For `O=[N+]([O-])c1ccc(Br)o1`, the growth in the test with NCI-H23 lung was 94.4%; in the test on NCI-H226 lung, 93.1%; in the test with NCI-H322M lung, 103%; in the test on HOP-62 NSCLC it was 100%; in the test with NCI-H460 lung, 113%; in the test with HOP-92 NSCLC it was 102%. Moreover, the growth in the test on NCI-H522 lung was 84.4%; in the test on A549/ATCC NSCLC, 104%; in the test with 786-0 renal, 99.2%; in the test on COLO 205 colon, 105%; with DU-145 prostate it was 101%; in the test with K-562 leukemia it was 106%. The growth in the test on MALME-3M melanoma is 104%; in the test with MDA-MB-231 breast, 107%; in the test on RXF 393 renal it was 106%; in the test on SF-268 CNS, 95.9%; in the test with SF-295 CNS, 98.8%; with SF-539 CNS it was 98.6%. Further, the growth in the test with UACC-257 melanoma is 110%; with M14 melanoma it was 104%.

With `COc1ccc(-c2cc(/C=C3\C(=O)Nc4cc(Cl)ccc43)[nH]n2)cc1`, the growth in the test on NCI-H23 lung was 54.1%; with NCI-H226 lung, 56.1%; with NCI-H322M lung it was 81.9%; with HOP-62 NSCLC, 45.4%; with NCI-H460 lung, 22%; in the test on HOP-92 NSCLC, 51.7%. In addition, the growth was -14.9% (active) with NCI-H522 lung; 44% with A549/ATCC NSCLC; 52.1% in the test on 786-0 renal; 19.4% with COLO 205 colon; 26.4% in the test with DU-145 prostate; 13.3% in the test with K-562 leukemia. Also, the growth was 29.2% in the test with MALME-3M melanoma; 54.5% in the test with MDA-MB-231 breast; 9.94% (active) with RXF 393 renal; 36.5% in the test on SF-268 CNS; 1.51% (active) in the test with SF-295 CNS; 4.51% (active) in the test with SF-539 CNS. Also, the growth in the test with UACC-257 melanoma is 62.2%; with M14 melanoma, 35%.

For `Cc1ncc([N+](=O)[O-])n1CCOc1ccc(C(=O)/C=C/c2ccc(C(F)(F)F)cc2)cc1`, the growth was 88% with NCI-H23 lung; 76.2% in the test on NCI-H226 lung; 66.4% in the test on NCI-H322M lung; 88.9% in the test on HOP-62 NSCLC; 79.5% in the test with NCI-H460 lung; 67.1% in the test with HOP-92 NSCLC. Besides, the growth was 67.1% with NCI-H522 lung; 55.5% in the test with A549/ATCC NSCLC; 63.3% in the test with 786-0 renal; 61.2% in the test on COLO 205 colon; 56.4% with DU-145 prostate; 14% in the test with K-562 leukemia. The growth is 81.8% in the test with MALME-3M melanoma; 82.9% in the test with MDA-MB-231 breast; 64.1% in the test on RXF 393 renal; 77.4% in the test with SF-268 CNS; 73.8% with SF-295 CNS; 57.5% in the test on SF-539 CNS. The figures for the growth with UACC-257 melanoma and in the test with M14 melanoma were 82.9% and 79.7%, respectively.

For `CC(=O)n1nc(C(=O)OC(C)(C)C)c2cc(F)c(F)cc21`, the growth in the test on NCI-H23 lung was 101%; in the test on NCI-H226 lung, 105%; in the test on NCI-H322M lung, 102%; in the test with HOP-62 NSCLC, 99%; with NCI-H460 lung, 102%; with HOP-92 NSCLC it was 83%. Moreover, the growth was 83.2% with NCI-H522 lung; 95.9% with A549/ATCC NSCLC; 97.5% in the test on 786-0 renal; 103% in the test with COLO 205 colon; 102% in the test on DU-145 prostate; 110% in the test on K-562 leukemia. Further, the growth with MALME-3M melanoma is 98.7%; in the test on MDA-MB-231 breast, 94%; in the test on RXF 393 renal it was 126%; in the test with SF-268 CNS, 101%; with SF-295 CNS it was 101%; with SF-539 CNS it was 104%. Also, the growth was 113% in the test on UACC-257 melanoma and 90.9% in the test with M14 melanoma.

Consider `Nc1cc(O)cc(O)c1`, for which the growth with NCI-H23 lung was 93.9%; in the test on NCI-H226 lung, 107%; in the test with NCI-H322M lung, 104%; with HOP-62 NSCLC, 88.1%; with NCI-H460 lung, 106%; with HOP-92 NSCLC, 93.4%. The growth in the test with NCI-H522 lung was 94%; with A549/ATCC NSCLC, 106%; with 786-0 renal, 93.9%; with COLO 205 colon it was 102%; in the test on DU-145 prostate, 103%; with K-562 leukemia, 99.5%. Moreover, the growth in the test with MALME-3M melanoma is 97.5%; in the test with MDA-MB-231 breast it was 93.9%; in the test with RXF 393 renal, 120%; in the test on SF-268 CNS it was 100%; with SF-295 CNS, 94.9%; in the test with SF-539 CNS it was 92.1%. Moreover, the growth was 108% in the test with UACC-257 melanoma and 100% in the test on M14 melanoma.

For `COc1ccc(-c2nc3sc(-c4ccccc4)c(-c4ccccc4)n3c2/C=C/c2ccc(F)cc2)cc1`, the growth in the test with NCI-H23 lung was 97%; in the test with NCI-H226 lung, 107%; in the test on NCI-H322M lung, 103%; with HOP-62 NSCLC, 95.9%; in the test with NCI-H460 lung, 92.9%; in the test with HOP-92 NSCLC it was 94.5%. Further, the growth with NCI-H522 lung was 106%; in the test with A549/ATCC NSCLC, 83.8%; with 786-0 renal it was 100%; in the test with COLO 205 colon, 99.6%; in the test on DU-145 prostate, 103%; with K-562 leukemia, 107%. Also, the growth in the test on MALME-3M melanoma was 96.6%; in the test with MDA-MB-231 breast, 86.7%; in the test with RXF 393 renal, 89.4%; in the test on SF-268 CNS, 97.8%; in the test on SF-295 CNS, 97%; in the test with SF-539 CNS it was 92.1%. Further, the growth is 99% in the test on UACC-257 melanoma and 83.1% with M14 melanoma.

Regarding `CC(C)OP(=O)(O)c1ncc(-c2ccc(C(F)(F)F)cc2)c(NC2CCCCCC2)n1`, the growth with NCI-H23 lung is 62.6%; in the test with NCI-H226 lung, 74.1%; in the test with NCI-H322M lung it was 91.1%; with HOP-62 NSCLC it was 70.5%; in the test on NCI-H460 lung, 41.5%; in the test with HOP-92 NSCLC, 22.8%. Further, the growth in the test on NCI-H522 lung was 48.8%; in the test with A549/ATCC NSCLC it was 49.2%; in the test with 786-0 renal, 81.6%; with COLO 205 colon it was 61%; in the test with DU-145 prostate, 90.1%; in the test with K-562 leukemia, 36.3%. In addition, the growth was 5.39% (active) in the test on MALME-3M melanoma; 89.9% in the test on MDA-MB-231 breast; 90.1% in the test on RXF 393 renal; 75.6% in the test on SF-268 CNS; 11.5% in the test on SF-295 CNS; 92.4% in the test with SF-539 CNS. In addition, the growth was 28.6% in the test on UACC-257 melanoma and 53.7% in the test on M14 melanoma.
